An excerpt weighted towards active compounds, which were near 21% of everything screened.
Pf growth 48h: P. falciparum growth inhibition at 48 hours (one generation) | P. falciparum luciferase growth in erythrocytes, 48 h | Potency, µM (highest dose often 28.7 µM), for inactives: at the top dose activity change, negative = inhibition, hits mostly inhibitors | 310,000 tested, 5.9% active | AID 504832; note: potency is the fitted concentration of half-maximal effect; % is set by controls: 0 for no effect and ±100 for the full control effect
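Firefly luciferase activity from engineered P. falciparum reports growth; inhibitors lower the luminescent signal. Cultures contained 2% hematocrit erythrocytes at 0.1% final parasitemia.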
Giardia FBPA inh: inhibitors of Giardia lamblia fructose-1,6-bisphosphate aldolase; A8B2U2; purified Giardia FBPA; Potency, µM (series often up to 59.6 µM), without a hit: at the top dose activity, negative = inhibition, actives largely listed as inhibitors; 290,000 tested, 0.71% active; note: potency is the fitted concentration of half-maximal effect; % is set by controls: 0 for no effect and ±100 for the full control effect; nearly all actives have a fitted effect of over 55% in size
Target sequence (A8B2U2 whole entry, looked up): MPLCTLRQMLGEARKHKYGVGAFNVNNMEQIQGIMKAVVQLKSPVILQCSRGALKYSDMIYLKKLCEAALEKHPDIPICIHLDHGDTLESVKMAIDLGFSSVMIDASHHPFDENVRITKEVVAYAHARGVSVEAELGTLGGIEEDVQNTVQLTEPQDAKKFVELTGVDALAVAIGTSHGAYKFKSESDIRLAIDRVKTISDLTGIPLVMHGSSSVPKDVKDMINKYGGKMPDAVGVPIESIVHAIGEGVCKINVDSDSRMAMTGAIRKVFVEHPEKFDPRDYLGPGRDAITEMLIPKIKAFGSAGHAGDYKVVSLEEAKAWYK
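40 nM FBPA preincubated 10 min at RT with compound (up to 57.5 uM final), then substrate plus GAPDH/TPI/NAD/arsenate coupling and diaphorase/resazurin added. Fluorescence read after 20 min at RT, 525/598 nm.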
Shiga inhibitor: Shiga toxin inhibition | 290,000 tested, 9.2% active | AID 2315 | inhibition, % at 38.7 µM | Vero cells, Shiga toxin protein synthesis inhibition reporter; in the data active = inhibition mostly above about 28%, no sharp cut-off; inactive = mostly below about 43%; note: 0% is about no effect
Cycloheximide cs: counter-screen for Shiga toxin inhibitors: cycloheximide protein synthesis inhibition; cell reporter, cycloheximide protein synthesis inhibition counterscreen; max response, %; 300,000 tested, 12% active; AID 2314; in the data active = max response mostly above about 13%, no sharp cut-off; inactive = mostly below about 14%; note: read at 38.3 µM for the half of the compounds with a filed dose; 0% is about no effect
Pf growth 96h: P. falciparum growth inhibition at 96 hours | P. falciparum luciferase reporter growth, 96 h | Potency, µM (series often up to 28.7 µM), without a hit: at the highest dose activity change, negative = inhibition, actives largely listed as inhibitors | 320,000 tested, 6.9% active; note: potency is the fitted concentration of half-maximal effect; % is set by controls: 0 for no effect and ±100 for the full control effect
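Infected RBCs, 2% Hct / 0.05% parasitemia final; luciferase-reporter P. falciparum; cpd 96 h, 37 C, 5% CO2; luciferase detection reagent; luminescence.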
NS1 function inh: inhibitors of influenza NS1 protein function | AID 2326 | Potency, µM (highest dose often 46.1 µM), for inactives: top-dose activity, positive = more growth | 270,000 tested, 0.4% active; calls by dose curve; note: potency is the fitted concentration of half-maximal effect; actives are rising curves; nearly all actives have a fitted effect of over 50% in size
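Growth recovery, yeast-based: influenza A NS1 expressed in S. cerevisiae causes slow growth, and suppressors are detected by OD600. The parent strain without NS1 is used as positive control.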
* hit, by the source's call; ? = inconclusive; / = no result shown; [ ] = another dose, or the depositor's remark. Unless noted, calls come from the whole dose curve; as a rule, active = well fitted curve in the direction sought with a large enough effect; inconclusive = small, poorly fitted or top-dose-only effect, or another doubt; inactive = no such curve, though single readings can be large; an effect the other way counts as inactive or inconclusive.

SMILES	Pf growth 48h	Giardia FBPA inh	Shiga inhibitor	Cycloheximide cs	Pf growth 96h	NS1 function inh
Nc1ccccc1S[C@@H](C[N+](=O)[O-])c1ccc2c(c1)OCO2	/	/	/	/	/	-28.4%
COc1ccc(C(CNC(=O)COc2ccccc2C#N)N2CCOCC2)cc1 (centres undefined)	-3.2%	2.5%	-12.9	-4.4	-26.8%	-1.2%
COc1ccc(C2=NN(C(=O)CSc3nc(=O)n4cccc(C)c4n3)C(c3ccc(C)cc3)C2)cc1 (centres undefined)	11.7µM*	/	/	/	?	/
Nc1ccc(C(=O)NC23CC4CC(CC(C4)C2)C3)cc1	-0.3%	28.5%	-9.0	-2.3	-12.7%	-17.0%
Nc1ccc(C23CC4CC(CC(O)(C4)C2)C3)cc1	21.1%	-6.8%	23.7	27.5*	34.6%	11.7%
O=S(=O)(c1ccc(-c2n[nH]c(=S)o2)cc1)N1CCCC1	2.9%	/	-6.3	-3.4	?	6.5%
COc1cc2c(cc1OC)C(C)N(C(=O)[C@@H](NC(=O)c1ccccc1)C(C)C)CC2 (some centres undefined)	0.0%	-0.9%	-2.9	-5.1	12.2%	-2.2%
CC(C)(C)c1ccc(C(=O)NNC(=O)CCC(=O)Nc2ccccc2)cc1	149.8%	/	41.2	19.3*	224.5%	14.2%
COC(=O)C1=C[C@@H](C(=O)OC)[C@@H]2C3=C(C(=O)[C@]2(C)NC(=O)c2ccccc2)[C@H](C)[C@@H]2C(=O)NC(=O)[C@@H]2[C@@H]3C1	/	0.6%	-10.4	-5.3	/	/
CC#CCN1c2ccccc2[C@]23C[C@@H](C(=O)OC)N(S(=O)(=O)c4ccc5c(c4)OCCN5C)C2=NC(C(=O)OC)=C(C(=O)OC)[C@H]13	/	0.9%[12.9 µM]	/	/	/	/
O=C1CN(C(=O)COc2ccc([N+](=O)[O-])cc2Cl)c2ccccc2N1	2.94µM*	/	/	/	10.4µM*	/
CCCCOC(=O)N/N=C/C=C/c1ccccc1	60.3%	-0.3%	13.3*	20.7*	?	-7.7%
O=C(Nc1ccc(S(=O)(=O)NCc2ccccc2)cc1)Nc1ccc2c(c1)OCO2	54.1%	-6.2%	81.2*	27.8*	-19.6%	9.1%
CN(CCC1CCOCC1)C(=O)C1CCC(=O)N(CCc2cccc(F)c2)C1 (centres undefined)	-6.5%	/	-12.3	9.6	14.7µM*	-0.8%
CCOC(=O)C1(CC2CCCCO2)CCN(C(=O)Nc2ccccc2)CC1 (centres undefined)	?	4.9%	35.5*	28.7*	-3.1%	4.6%
COCc1nc2oc3ccc(F)cc3c(=O)c2cc1C(=O)OC	68.3%	-1.3%	3.4	14.0	81.9%	-1.0%
c1ccc(COc2ccc(OCCN3CCCCC3)cc2)cc1	43.5%	?	46.9*	87.3*	?	13.0%
O=C(Nc1ccc2oc(-c3ccc(Cl)c(Cl)c3)nc2c1)c1ncn[nH]1	/	12.4%	66.2	27.5*	100.6%	10.6%
COC(=O)[C@@]1(Cc2ccc(OC)cc2)[C@H]2c3cc(C(=O)N(C)C)n(Cc4ccccc4)c3C[C@H]2CN1C(=O)c1ccccc1	/	-4.0%	/	/	/	/
CC(=O)N1C=CN(C(C)=O)C(c2cn(C)c3ccccc23)C1c1cn(C)c2ccccc12 (centres undefined)	3.29µM*	-15.9%	-3.9	-4.2	80.3%	?
COc1ncc2nc(-c3ccc(F)cc3)c(=O)n(CCC#N)c2n1	/	7.0%	/	/	/	/
Cc1cc(NCCCO)n2c(nc3ccccc32)c1C#N	10.4µM*	-15.2%	-18.4	-3.7	?	18.2%
CC12CN3CC(C)(CN(C1)C3c1ccc(Cl)cc1Cl)C2O (centres undefined)	21.0%	1.0%	15.5	7.8	-0.1%	2.6%
CC(C)C[C@@H](CC(=O)N[C@H](CC(=O)N[C@@H]1CCCC[C@H]1C(=O)N[C@H](CC(=O)N[C@@H](CCC(=O)O)CC(=O)O)Cc1ccccc1)C(C)C)NC(=O)[C@@H]1CCCC[C@H]1N	/	-22.3%	/	/	/	/
N/C(=N\OC(=O)CCC1CCCC1)c1ccncc1	-1.3%	5.3%	79.9	19.7*	?	2.5%
SMILES	Pf growth 48h	Giardia FBPA inh	Shiga inhibitor	Cycloheximide cs	Pf growth 96h	NS1 function inh
N#C/C(=C\c1cn(-c2ccccc2)nc1-c1ccccc1)S(=O)(=O)c1ccccc1	27.3%	4.9%	1.6	-1.2	?	8.0%
Cc1ccc(NC(=O)Cc2ccsc2)cc1Cl	34.5%	-1.3%	55.6*	25.1*	33.0%	-1.7%
COc1cccc(C2c3[nH]c4ccccc4c3CCN2Cc2cccn2-c2ncccn2)c1 (centres undefined)	?	-2.5%	20.5	-2.9	5.22µM*	5.0%
Cc1ccccc1OCC(=O)Nc1ccc2c(c1)OCCO2	83.5%	-6.9%	107.9*	51.1*	149.5%	-5.9%
Cc1cc(C)c(C(=O)Cn2nc(C)c([N+](=O)[O-])c2C)cc1C	-9.7%	-0.4%	-7.3	-2.4	-25.7%	/
Cc1ccc(S(=O)(=O)N(CC(=O)Nc2ccccc2-c2ccccc2)c2ccc(C)cc2C)cc1	?	1.0%	-13.7	-1.5	-18.4%	7.4%
COc1cc(/C=N/N(C)C)cc(Br)c1O	45.1%	-13.1%	17.9	10.1	0.0%	-0.6%
O=C(/C(N=Nc1cccc(C(F)(F)F)c1)=C(/O)c1cccs1)C(F)(F)F	?	-6.7%	66.3*	35.5*	5.22µM*	-58.9%
CC(C)NC(=O)N1CCCN(c2nc3ccc(Cl)cc3s2)CC1	-16.6%	7.4%	37.4	32.3*	4.9%	-4.1%
C/C(=N/NS(=O)(=O)c1cccc([N+](=O)[O-])c1)c1ccc2c(c1)OCO2	20.5%	-6.4%	4.1	4.5	0.828µM*	-1.9%
O=[N+]([O-])c1ccc(-n2cc(-c3ccccc3)nn2)cc1	53.9%	14.4%	11.4	14.4*	70.4%	1.8%
O=C(CN(C(=O)c1csnn1)c1ccc(F)c(Cl)c1)NCc1ccc2c(c1)OCO2	12.3%	-12.8%	25.5	-2.3	5.4%	9.4%
CCn1c(-c2ccc(F)cc2)cnc1SCC(=O)N1CCCCC1C (centres undefined)	/	0.3%	92.8*	41.1*	29.5%	-6.7%
c1csc(-c2csc3nc(CN4CCOCC4)nc(NCc4ccc5c(c4)OCO5)c23)c1	?	1.7%	1.0	7.6	8.28µM*	-36.9%
COc1ccc(CNC(=O)CCS(=O)(=O)Cc2cccc(Cl)c2)c(OC)c1	9.5%	0.5%	-2.7	8.3	?	/
Cc1cc(C)cc(-n2c(SC(C)C(=O)NCc3ccc4c(c3)OCO4)nc3ccccc3c2=O)c1 (centres undefined)	13.1µM*	-1.4%	13.3	1.5	0.0%	20.1%
COc1cccc(-n2cc(C(=O)NC(C)C)c3ccccc3c2=O)c1	-8.7%	-1.3%	40.4	-7.5	1.31µM*	3.6%
CCCc1cc(COC)c(C#N)c(=O)[nH]1	/	/	/	/	/	0.0%
COc1cccc(-c2cc(C(=O)NCCCN3CCOCC3)no2)c1	5.7%	-8.5%	3.6	-2.0	95.3%	0.8%
O=C(NC(NC(=S)Nc1ccc(F)c([N+](=O)[O-])c1)C(Cl)(Cl)Cl)C(c1ccccc1)c1ccccc1 (centres undefined)	/	-6.9%	12.5	4.6	/	/
CC(C)NC(=O)CSc1nnc(-c2ccc3ncccc3c2)n1C	-4.9%	-1.1%	-2.3	-1.5	4.6%	7.5%
CC1CCN(C(=O)Cn2c3ccc(F)cc3c3nc4n(c(=O)c32)CCCS4)CC1	-6.1%	/	-6.0	-4.1	38.2%	9.4%
COC(=O)C1C(=O)C2=C(CC1C)Nc1ccccc1NC2c1cccs1 (centres undefined)	21.6%	-16.7%	6.5	-1.6	?	/
COc1ccc(OCC(O)CN2CCC(CN3C(=O)c4cccc5cccc(c45)C3=O)CC2)cc1 (centres undefined)	8.28µM*	-8.1%	11.0	-1.9	156.4%	-3.7%
Cn1ccnc1SCC(=O)Nc1cccc2ccccc12	12.9%	-4.3%	25.0	38.9*	/	-3.4%
CC(/C=N/NC(=O)Cn1nccc1C)=C\c1ccc(C(C)C)cc1	12.1%	2.7%	43.1*	41.8*	3.2%	-23.3%

Compound activity deposited in PubChem BioAssay by National Center for Advancing Translational Sciences (NCATS).
